Cruzain noTriton – inhibitors of Trypanosoma cruzi cruzain without detergent. purified cruzain, Z-FR-AMC fluorescence, no detergent. P25779. AID 1476. actives 2.3% (n = 200,000). Potency, µM, for the others: max response, negative = inhibition, most hits filed as inhibitors;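 note: plate controls were enzyme without inhibitor for no effect and buffer without enzyme for full effect; nearly all actives have a fitted effect of over 40% in size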
Target sequence (P25779 123-467 limits assumed): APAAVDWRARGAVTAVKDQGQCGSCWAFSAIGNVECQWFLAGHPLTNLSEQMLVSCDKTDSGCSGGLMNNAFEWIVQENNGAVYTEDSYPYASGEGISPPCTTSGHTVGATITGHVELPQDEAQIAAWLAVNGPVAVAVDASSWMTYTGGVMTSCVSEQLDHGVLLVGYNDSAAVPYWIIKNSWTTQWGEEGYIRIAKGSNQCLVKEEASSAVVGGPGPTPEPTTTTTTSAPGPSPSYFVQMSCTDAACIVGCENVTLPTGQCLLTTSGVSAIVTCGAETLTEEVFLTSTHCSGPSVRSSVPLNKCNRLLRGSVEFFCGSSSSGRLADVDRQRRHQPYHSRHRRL
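Purified cruzain at 1.5 nM, pre-incubated 15 min with compound at room temperature in 100 mM sodium acetate pH 5.5, 5 mM DTT, 0.00005% Triton X-100. Reaction started with 2 uM Z-FR-AMC; AMC fluorescence increase over 60 s gives rate.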
Cruzain inh Det – blocks cruzain activity in presence of Triton detergent | P25779 | purified cruzain, Z-FR-AMC fluorescence, 0.01% Triton | Potency, µM, for inactives: max response, negative = inhibition, actives largely listed as inhibitors | actives 0.43% (n = 200,000) | AID 1478;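 note: plate controls were neutral wells for no effect and buffer without enzyme for full effect; nearly all actives have a fitted effect of over 40% in size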
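Steps: dispense cruzain (1.5 nM final) in acetate buffer pH 5.5 with DTT and 0.01% Triton X-100; pin-transfer compounds; incubate 15 min RT; add Z-FR-AMC (2 uM final); read fluorescence every 30 s, using the 60 s intensity change.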
* hit, by the source's call; ? = inconclusive. Shown are actives, neighbours in structure and some others; about 2.4% of the full set was active somewhere. Calls come from the whole dose curve; as a rule, active = well fitted curve in the direction sought with a large enough effect; inconclusive = small, poorly fitted or top-dose-only effect, or another doubt; inactive = no such curve, though single readings can be large; an effect the other way counts as inactive or inconclusive. Potency is the fitted concentration of half-maximal effect.

SMILES	Cruzain noTriton	Cruzain inh Det
O=C(Cn1c(O)c(/C=C2\C=Nc3ccccc32)sc1=O)Nc1ccc2c(c1)OCO2	5.01µM*	-0.2%
CCOC(=O)N1C2C=C(C)[C@@H]2[C@@H]2CC(=O)N21 (stereo not given in full)	12.6µM*	14.1µM*
O=C(CSc1oc(-c2ccccc2)nc1S(=O)(=O)c1ccc(Cl)cc1)c1ccccc1	?	-7.9%
Cc1ccc(-c2noc(-c3ccccc3NC(=O)C3CC(=O)N(c4ccccc4C)C3)n2)cc1 (stereo not given)	5.0%	-4.3%
COc1cccc(-c2nn3c(-c4ccccn4)nnc3s2)c1	0.5%	-2.3%
N#C/C(=C\c1ccc(-c2ccccc2)o1)C(=O)Nn1cnnc1	-2.0%	-5.6%
Cc1ccc(S(=O)(=O)Nc2ccc(S(=O)(=O)N3CCCC3)cc2)cc1	0.2%	-1.8%
FC(F)(F)c1cccc(N2Cc3ccccc3C2)c1	-5.5%	-4.1%
COc1ccc(-c2[nH]c3c(c2-c2c(-n4cccc4)n(C)c(=O)[nH]c2=O)c(=O)[nH]c(=O)n3C)cc1F	2.2%	0.3%
COc1ccc(C(=O)CCC(=O)Nc2ccccc2C)cc1	-7.3%	0.2%
Cc1ccc(SC/C(O)=C(\C#N)c2nc3ccccc3s2)cc1	25.1µM*	1.1%
Cc1ccc(CN2C(=O)C3(c4ccccc42)N(c2ccc(C)c(Cl)c2)C(=O)CS3(=O)=O)cc1 (stereo not given)	1.26µM*	-4.0%
CCC(CCC(C)C1CCC2C3CC=C4CC(OC(C)=O)CC[C@@]4(C)C3CC[C@@]12C)C(C)C (stereo not given in full)	-5.3%	3.5%
COc1ccc(C(Cl)=C(c2ccc(OC)cc2)c2ccc(OC)cc2)cc1	20µM*	-4.6%
O=C(COC(=O)/C=C/c1ccc(Cl)cc1)Nc1ccc2c(c1)OCCO2	-27.4%	-1.0%
CN1CCN(c2ncc3nc(-c4ccccc4)c(=O)n(Cc4cccs4)c3n2)CC1	0.5%	-13.9%
COc1ccc(CCNc2nc(-c3sc(C)nc3C)cs2)cc1OC	?	-7.6%
CCOc1ccccc1NC(=O)c1c(NC(=O)C(C)Oc2ccc(Cl)cc2)sc2c1CCCCC2 (stereo not given)	0.9%	0.0%
Nc1ccc(N(S(=O)(=O)c2ccccc2)S(=O)(=O)c2ccccc2)c(Cl)c1	-8.0%	-4.0%
Cn1c(=O)c(-c2ccccc2)nn2c3ccccc3nc12	-19.0%	1.8%
Cc1ccc(S(=O)(=O)c2c(COC(=O)c3ccccc3Cl)c(-c3ccccc3)nn2C)cc1	20µM*	3.1%
O=C(CN1C(=O)C2(SCC(=O)N2c2ccc(F)c(F)c2)c2ccccc21)Nc1cccc(Cl)c1 (stereo not given)	?	-5.9%
CCOc1ccc2c(c1)-c1c(ssc1=S)C(C)(C)N2C(=O)CSC1=NCCS1	15.8µM*	-6.5%
Cc1cccc2cc(C#N)c(SCC(=O)NCc3cccs3)nc12	6.31µM*	-2.5%
O=C(O)c1ccc(N2C(=O)c3[nH]nc(-c4ccccc4)c3C2c2cccc(F)c2)cc1 (stereo not given)	-0.4%	-7.1%
SMILES	Cruzain noTriton	Cruzain inh Det
O=C1NC(=S)S/C1=C\c1ccc(SCc2ccccc2)o1	-15.9%	-21.7%
COc1ccc(CCNC(=O)c2ccc3c(c2)sc2nc(-c4ccccc4)cn23)cc1OC	1.7%	-3.5%
CCc1ccc2nc(N3CCN(C(=O)c4ccco4)CC3)sc2c1	10.7%	-5.0%
Cc1nc(NC(=O)c2ccc(-c3cc4ccccc4oc3=O)cc2)ccc1Br	?	-0.9%
S=C1NC=NC2N=CNC12 (stereo not given)	?	3.2%
C=C(Cl)CSC(=S)N(CC)CC	-4.1%	-1.9%
Cc1cc(C)cc(OCc2ccc(C(=O)O)o2)c1	-3.2%	13.5%
N#Cc1cc(-c2ccccc2)nnc1Sc1ccccc1	25.1µM*	0.3%
CC(CO)(CO)N=Cc1cc(I)cc(I)c1O	-1.1%	0.5%
Cc1cc(N/N=C/c2c(O)ccc3ccccc23)nc(-c2ccccc2O)n1	15.8µM*	-0.3%
COc1cc(NC(=O)COC(=O)C2CC2)c(C)cc1[N+](=O)[O-]	-1.8%	-5.1%
CC(C)c1ccccc1NC(=O)COc1ccc(C(=O)NCCc2ccccc2)cc1	?	0.0%
CC1=CC(C)(C)n2c(O)c(N=NC(N)=S)c3cccc1c32	-3.6%	-20.8%
COc1ccc(CCn2c(C)cc(C(=O)CSc3nc(N)cc(=O)[nH]3)c2C)cc1	25.1µM*	0.3%
Nc1ccc2c(c1)C/C(=C/c1ccco1)C2=O	?	-15.1%
COc1ccc(OC)c(-c2cn(S(=O)(=O)c3ccccc3)nc2N)c1	-1.1%	-14.5%
COc1cc2c(cc1NC(=O)COc1ccc3ccccc3c1)oc1ccccc12	10µM*	-6.2%
Cc1ccc(NC(=O)CN2C(=O)C(c3ccccc3)=NC23CCCCC3)cc1C	-25.0%	-4.9%
CCCS(=O)(=O)c1nc(S(=O)(=O)c2ccc(C)cc2)c(NC)s1	0.9%	-5.8%
CC(C(=O)NCc1cccc(Br)c1)n1ncn2cccc2c1=O (stereo not given)	-3.6%	-7.6%
CCOC(=O)N1CCN(C2CC(=O)N(c3ccc(C)cc3)C2=O)CC1 (stereo not given)	3.7%	6.6%
Cc1ccccc1CCNC(=O)c1cc2ccccn2n1	3.8%	-0.4%
CC1=N/C(=C\c2ccc([N+](=O)[O-])cc2)C(=O)N1c1ccc(Cl)cc1	15.8µM*	0.8%
Cc1cccc(C(=O)NCC(c2ccc3c(c2)OCO3)N2CCN(c3ccccc3F)CC2)c1 (stereo not given)	16.6%	-6.5%
CCOc1ccc(/C=C/C(=O)Nc2ccc(C(N)=O)cc2)cc1OC	-2.7%	-5.1%
SMILES	Cruzain noTriton	Cruzain inh Det
CCCCOC(=O)Nc1nnc(-c2ccccc2OC)s1	15.8µM*	2.4%
O=C(Cc1ccc(-c2ccccc2)cc1)NCCS(=O)(=O)N1CCN(c2ccc(F)cc2)CC1	?	-0.5%
C#CCn1c(=NC(=O)c2ccc(S(=O)(=O)N3CCCc4ccccc43)cc2)sc2cc(S(N)(=O)=O)ccc21	7.94µM*	-2.0%
COc1ccc(NS(=O)(=O)c2ccc(NS(=O)(=O)c3ccc4c(c3)OCCO4)cc2)cc1	1.7%	-9.9%
COc1ccc(C(=O)c2sc(Nc3cccc(OC)c3)c(C(=O)Nc3cccc(C)c3C)c2N)cc1	6.31µM*	-0.3%
COc1ccc(-c2nc(SCC(=O)NC3CCCC3)c(-c3ccccc3)[nH]2)cc1OC	27.8%	-7.5%
O=C1/C(=C/c2ccccc2)[C@@H](NC2CCCCC2)c2ccccc21	-9.5%	2.7%
COc1cc(NC(=O)CN2CCN(c3ccccc3F)CC2)c(C)cc1[N+](=O)[O-]	25.1µM*	2.1%
CCOC(=O)c1ccc(NC(=O)CC2S/C(=N/N=C/c3c[nH]c4ccccc34)NC2=O)cc1 (stereo not given)	?	-1.8%
CCc1nnc(NC(=O)c2ccc(S(=O)(=O)N3CCCCCC3)cc2)s1	12.6µM*	4.1%
CCCSc1nc(-c2ccccc2)[nH]c1S(=O)(=O)c1ccc(C)cc1	0.5%	-10.9%
COc1ccc(NC(=O)CN2C(=O)C3(SCC(=O)N3c3ccccc3)c3ccccc32)cc1Cl (stereo not given)	20µM*	-5.1%
Cc1ccccc1CN1C(=O)c2ccccc2Sc2ccc(C(=O)NCc3cccs3)cc21	?	0.4%
COc1cc(OC)cc(N2C(=O)N(Cc3ccc(C(C)(C)C)cc3)c3ccccc3S2(=O)=O)c1	3.98µM*	0.7%
CC(=O)c1ccc(NC(=O)c2ccc(-c3nc(CSc4ccccc4)c(C)o3)cc2)cc1	10µM*	-2.4%
COc1ccc(/C=N/NC(=O)Cn2nc(C)c([N+](=O)[O-])c2C)cc1	15.0%	-3.4%
O=C(Nc1ccc(Cl)cc1)Nc1nnc(Cc2ccc([N+](=O)[O-])cc2)s1	7.94µM*	-1.9%

High-throughput results deposited in PubChem BioAssay by National Center for Advancing Translational Sciences (NCATS).
